Screening data (PubChem BioAssay)
PAFAH1B2 FP inh – blocks human PAF acetylhydrolase 1b catalytic subunit 2. inhibition, % at 3.39 µM. P68402. 1.2% of 340,000 active. recombinant PAFAH1B2, FP-rhodamine activity probe, fluorescence polarization;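 active = inhibition above the mean of all tested compounds plus 3 SD, cut at about 24% in these data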
Rin1 Abl inh – human Rin1-Abl interaction inhibition; P00519+Q13671; TR-FRET Rin1/Abl binding, biochemical; inhibition, % at 7.35 µM; 0.4% of 360,000 active; AID 588664; in the data active = inhibition above about 5%, passing the limit was not always enough
Target sequence (P00519 whole entry, looked up): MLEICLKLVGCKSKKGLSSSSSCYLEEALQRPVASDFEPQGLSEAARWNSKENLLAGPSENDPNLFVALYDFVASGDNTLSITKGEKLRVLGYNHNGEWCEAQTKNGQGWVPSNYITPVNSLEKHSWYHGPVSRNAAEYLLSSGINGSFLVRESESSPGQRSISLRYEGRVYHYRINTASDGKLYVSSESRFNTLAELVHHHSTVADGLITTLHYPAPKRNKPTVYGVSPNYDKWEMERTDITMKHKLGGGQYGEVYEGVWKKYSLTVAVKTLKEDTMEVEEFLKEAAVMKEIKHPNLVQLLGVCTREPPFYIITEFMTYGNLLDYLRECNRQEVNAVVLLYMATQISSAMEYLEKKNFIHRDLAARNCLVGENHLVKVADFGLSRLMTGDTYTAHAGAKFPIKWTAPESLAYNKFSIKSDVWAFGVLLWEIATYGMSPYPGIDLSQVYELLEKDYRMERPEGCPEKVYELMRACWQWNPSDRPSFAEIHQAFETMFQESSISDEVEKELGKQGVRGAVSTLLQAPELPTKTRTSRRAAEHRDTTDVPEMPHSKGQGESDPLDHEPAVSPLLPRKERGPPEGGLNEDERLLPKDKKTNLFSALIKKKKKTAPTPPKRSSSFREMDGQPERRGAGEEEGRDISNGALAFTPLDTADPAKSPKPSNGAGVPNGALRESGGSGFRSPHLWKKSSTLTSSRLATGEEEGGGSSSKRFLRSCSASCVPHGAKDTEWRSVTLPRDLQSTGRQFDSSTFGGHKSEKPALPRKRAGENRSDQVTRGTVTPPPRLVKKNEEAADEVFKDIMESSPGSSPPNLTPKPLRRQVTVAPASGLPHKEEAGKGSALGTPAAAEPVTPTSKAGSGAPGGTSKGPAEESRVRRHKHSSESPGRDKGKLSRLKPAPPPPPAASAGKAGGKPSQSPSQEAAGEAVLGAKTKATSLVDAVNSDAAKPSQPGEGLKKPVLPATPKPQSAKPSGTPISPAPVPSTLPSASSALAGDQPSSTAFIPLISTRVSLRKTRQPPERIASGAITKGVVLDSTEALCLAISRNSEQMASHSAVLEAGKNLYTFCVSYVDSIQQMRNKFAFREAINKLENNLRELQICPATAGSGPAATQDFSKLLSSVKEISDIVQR
Target sequence (Q13671 whole entry, looked up): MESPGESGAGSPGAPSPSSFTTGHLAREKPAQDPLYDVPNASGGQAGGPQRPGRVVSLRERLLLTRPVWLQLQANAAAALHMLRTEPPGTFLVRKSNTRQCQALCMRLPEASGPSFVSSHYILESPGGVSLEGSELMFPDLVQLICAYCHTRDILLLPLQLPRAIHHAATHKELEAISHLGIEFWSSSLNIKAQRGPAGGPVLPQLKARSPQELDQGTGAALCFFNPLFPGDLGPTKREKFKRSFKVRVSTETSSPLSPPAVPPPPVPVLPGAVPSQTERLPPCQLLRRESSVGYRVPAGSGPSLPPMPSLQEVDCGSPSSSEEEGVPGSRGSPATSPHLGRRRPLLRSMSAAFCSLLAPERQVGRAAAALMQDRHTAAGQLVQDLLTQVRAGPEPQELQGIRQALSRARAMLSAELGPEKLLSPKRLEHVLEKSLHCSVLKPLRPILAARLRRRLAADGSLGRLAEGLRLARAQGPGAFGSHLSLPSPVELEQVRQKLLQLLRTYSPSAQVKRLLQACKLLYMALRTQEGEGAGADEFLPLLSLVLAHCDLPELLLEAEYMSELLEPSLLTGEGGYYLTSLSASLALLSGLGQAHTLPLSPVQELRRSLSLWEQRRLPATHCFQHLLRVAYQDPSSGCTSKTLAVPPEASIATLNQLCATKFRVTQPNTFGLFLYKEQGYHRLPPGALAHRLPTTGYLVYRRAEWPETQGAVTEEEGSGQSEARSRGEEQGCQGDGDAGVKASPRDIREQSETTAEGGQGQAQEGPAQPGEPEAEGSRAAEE
PAFAH1B3 FP inh – PAFAH1B3 (human) inhibition | recombinant PAFAH1B3, FP-rhodamine probe, fluorescence polarization | inhibition, % at 3.39 µM | 0.28% of 340,000 active | AID 492972;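 active = inhibition above the screen-wide average of all tested compounds plus 3 SD, cut at about 25% in these data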
PAFAH2 inh – inhibitors of human PAFAH2. Q99487. recombinant PAFAH2, FP-rhodamine activity probe, fluorescence polarization. inhibition, % at 3.39 µM. 0.99% of 340,000 active. AID 492956;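 active = inhibition above the mean over all tested compounds plus 3 SD, cut at about 30% in these data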;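 also: inhibitors block probe labeling of enzyme so polarization drops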
eLon inh – inhibitors of E. coli Lon protease | P0A9M0 | purified E. coli Lon protease, fluorescence polarization | inhibition, % at 7.94 µM | 0.42% of 360,000 active | AID 602123; in the data active = inhibition above about 13%, passing the limit was not always enough
pPAFAH inh – pPAFAH (human) enzyme inhibition | recombinant pPAFAH, FP-rhodamine probe fluorescence polarization | inhibition, % at 3.39 µM | 1.5% of 330,000 active | AID 463082;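 active = inhibition above the mean inhibition across the screen plus 3 SD, cut at about 25% in these data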;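 also: inhibitors block binding of the rhodamine activity-based probe so polarization drops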
PAFAH2 confirm – PAFAH2 (human) inhibition, confirmed | 65% of 2,300 active | shares compounds with PAFAH2 inh | inhibition, % at 3.39 µM | recombinant PAFAH2, FP-rhodamine activity probe, fluorescence polarization;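 active = mean inhibition over three repeats above a set limit taken from the earlier primary screen, cut at about 30% in these data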;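 also: inhibitor blocks binding of rhodamine activity probe so polarization falls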
Each line names hits and unclear results; the compound was inactive in the other large screens (follow-up assays come after a bar, where shown). An excerpt weighted towards active compounds, which were near 3.1% of everything screened.

S=c1[nH]nc(-c2ccco2)n1/N=C/C=C/c1ccco1	PAFAH2 inh 46.2 | PAFAH2 confirm inactive
Cc1cc(C(=O)OCC(=O)Nc2ccc(F)cc2)c(C)o1	PAFAH2 inh 79 | PAFAH2 confirm 78
CCn1c(=O)c2c(nc(SCC(=O)NC3CCCC3)n2C)n(C)c1=O	none
COc1ccc(C(=O)N2CCC3(CC2)NCCc2[nH]cnc23)cc1OC	none
Cc1ccc(C(=O)N(C)CCOc2ccccc2)cc1S(=O)(=O)N1CCOCC1	none
Cc1oc2c(c1C(=O)NC(Cc1c[nH]c3ccccc13)C(=O)O)CCCC2 (configuration not stated)	PAFAH2 inh 39 | PAFAH2 confirm inactive
CC1CCCC(NC(=O)C2CCN(S(=O)(=O)c3cnc[nH]3)CC2)C1C (configuration not stated)	none
COc1ccc(CNC(=O)C(C)OC(=O)c2cccs2)cc1 (configuration not stated)	none
COc1cc(Cl)c(C)cc1NC(=O)CSc1ccccc1	none
O=C(CN1C(=O)COc2ccccc21)NC1CCCC1	none
CCN(CC)C(=O)CSc1nc2c(sc(=S)n2-c2ccccc2)c(=O)n1-c1ccccc1OC	PAFAH2 inh 37 (no result: pPAFAH inh) | PAFAH2 confirm inactive
CC(C)c1cccc(C(C)C)c1NC(=O)COC(=O)C1=COCCO1	PAFAH2 inh 68 | PAFAH2 confirm 57
Cc1c(CNCCc2ccccc2Cl)c(C(=O)O)c(C)n1-c1ccccc1	none
COc1ccc(C(=O)OCC(=O)NC2CCCCCCC2)cc1OC	PAFAH2 inh 87 | PAFAH2 confirm 78
CCCCNC(=O)COC(=O)c1ccc(SC)cc1OC	PAFAH2 inh 46 | PAFAH2 confirm inactive
CC1CCC(NC(=O)COC(=O)c2ccc3ncsc3c2)CC1 (configuration not stated)	PAFAH2 inh 83 | PAFAH2 confirm 69
CC1=NN(c2ccc(C(=O)O)cc2)C(=O)CC1	none
CC(=O)OCC1=C(C(=O)O)N2C(=O)[C@@H](NC(=O)Cc3cccs3)[C@H]2SC1	PAFAH2 inh 39 | PAFAH2 confirm inactive
COc1cccc(CC(=O)Nc2cccc3ccccc23)c1	none
CC(Nc1cccc2ccccc12)C(=O)N/N=C/c1ccc([N+](=O)[O-])cc1 (configuration not stated)	none
CN(C)S(=O)(=O)c1cccc(NC(=O)C2CCCN(C(=O)c3ccc(Cl)cc3)C2)c1 (configuration not stated)	none (no result: PAFAH1B2 FP inh, PAFAH1B3 FP inh, PAFAH2 inh, pPAFAH inh)
CC(=O)Nc1ccc(C(=O)OCC(=O)NCc2ccccc2)cc1	PAFAH2 inh 55 | PAFAH2 confirm 46
Cc1ccc(-c2csc(/C(C#N)=C(\O)CCl)n2)cc1	PAFAH2 inh 33 (no result: pPAFAH inh) | PAFAH2 confirm 31
CC(=O)OCC1=C(C(=O)O)N2C(=O)[C@@H](NC(=O)Cc3ccccc3)[C@H]2SC1	none (no result: pPAFAH inh)
CCCCN(C(=O)Cc1ccc2c(c1)OCCO2)c1c(N)n(CC(C)C)c(=O)[nH]c1=O	none (no result: pPAFAH inh)
O=S(=O)(c1ccccc1)N1CCC(O)(CSc2ccc(Cl)cc2)CC1	none
CSCC[C@H](NC(=O)C1CCN(S(=O)(=O)c2ccc(C)cc2C)CC1)c1nc2ccccc2[nH]1	none
Cc1nc(NC(=O)COC(=O)C2CC2C)c(Cl)cc1Cl (configuration not stated)	PAFAH2 inh 34 | PAFAH2 confirm inactive
CCN(CC)C(=O)C1=C(C)N(Cc2ccc(OC)cc2)C(=O)C(CC(=O)NCCCN(C)C)C1 (configuration not stated)	none (no result: PAFAH1B2 FP inh, PAFAH1B3 FP inh, PAFAH2 inh, pPAFAH inh)
CCCCCCCCCCCC1=C(O)C(=O)C=C(O)C1=O	PAFAH2 inh 53 | PAFAH2 confirm 40
Cc1ccc(C(=O)c2ccc([N+](=O)[O-])cc2)cc1	none
O=C1CCCC2=C1C(c1cccc(O)c1)C1=C(N2)c2ccccc2C1=O (configuration not stated)	PAFAH2 inh 30 | PAFAH2 confirm inactive
COC(=O)c1ccc(CNC(=O)COC(=O)c2ccc(N(C)C)cc2)cc1	PAFAH2 inh 44 | PAFAH2 confirm 40
O=C1[C@@H]2Cc3c([nH]c4ccccc34)CN2C(=O)CN1CCCCCO	none
O=C(c1ccc2c(c1)C(=O)N(CCCO)C2=O)c1ccc2c(c1)C(=O)N(CCCO)C2=O	none
C=CCn1c(C)cc(C(=O)COC(=O)c2ccc(N)c([N+](=O)[O-])c2)c1C	PAFAH2 inh 81 | PAFAH2 confirm 80
C/C=C/C(=O)OCC(=O)Nc1cccc(F)c1	PAFAH2 inh 78 | PAFAH2 confirm 65
